A selection: hits, their analogues and other compounds. The true share with any hit is near 3.6%.
JMJD2E inh = qHTS Assay for Inhibitors of Human Jumonji Domain Containing 2E (JMJD2E); Lysine-specific demethylase 4E (Homo sapiens), B2RXH2; JMJD2E catalytic domain, FDH-coupled NADH fluorescence (FDH is formaldehyde dehydrogenase); Potency, µM (highest dose often 57.1 µM), without a hit: top-dose activity change, negative = inhibition, actives largely listed as inhibitors; hit rate 1.6% among 230,000; active = well fitted inhibition curve with a large enough effect, not every such curve was filed as active; inconclusive = small, poorly fitted or top-dose-only effect, or another doubt; inactive = no such curve, though single readings can be large or run the other way;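 note: 0% = wells with enzyme and -100% = buffer wells without enzyme; nearly all actives have a fitted effect of over 50% in size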
Target sequence (B2RXH2 1-337 limits assumed): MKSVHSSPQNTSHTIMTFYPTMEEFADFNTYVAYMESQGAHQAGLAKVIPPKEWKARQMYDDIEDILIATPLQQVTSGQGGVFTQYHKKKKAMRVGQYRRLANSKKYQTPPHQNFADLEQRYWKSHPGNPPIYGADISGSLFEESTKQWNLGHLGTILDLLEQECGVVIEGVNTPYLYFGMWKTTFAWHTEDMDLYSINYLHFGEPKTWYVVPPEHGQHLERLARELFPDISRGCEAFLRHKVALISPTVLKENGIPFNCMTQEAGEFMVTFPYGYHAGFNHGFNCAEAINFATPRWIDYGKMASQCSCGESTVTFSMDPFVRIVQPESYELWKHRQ
Sfp PPTase inh = qHTS Assay for Inhibitors of Bacillus subtilis Sfp phosphopantetheinyl transferase (PPTase). Potency, µM, for inactives: largest response in the series, negative = inhibition, hits mostly inhibitors. 4'-phosphopantetheinyl transferase ffp (Bacillus subtilis), Q9F4F7. AID 1490, 2009. hit rate 3.5% among 310,000. Biochemical Sfp PPTase activity, qHTS;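 note: the enzyme is Sfp with the accession as filed and its product quenches rhodamine fluorescence; 0% = enzyme reaction without inhibitor and -100% = no enzyme wells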
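Step 1, compound plus 15 nM Sfp-PPTase, 15 min, room temperature. Step 2, add rhodamine-CoA (5 uM) and BHQ-2-YbbR (12.5 uM). Step 3, read 525/598 nm fluorescence at 0 and 30 min.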
KAT2A inh = qHTS Assay for Inhibitors of GCN5L2. GCN5L2 HAT assay, ThioGlo1 CoA-SH fluorescence. hit rate 0.21% among 390,000. Histone acetyltransferase KAT2A (Homo sapiens), Q92830. Potency, µM (series often up to 58.9 µM), for inactives: at the top dose activity change, negative = inhibition, hits mostly inhibitors; note: % is set by controls: 0 for no effect and ±100 for the full control effect
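Free CoA generated was detected with ThioGlo1 (50uM) fluorescence at Ex340nm/Em540nm, read immediately and after 20 min at room temperature. Enzyme, 20 nM in HEPES pH 7.5 buffer, saw compounds 15 min before adding 75uM H3(1-25) peptide and 70uM acetyl-CoA.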
IMPase Li cell = qHTS Assay for Identifying the Cell-Membrane Permeable IMPase Inhibitors: Potentiation with Lithium; CHO-M1 cells, IP1 TR-FRET (IP-One), carbachol + lithium; Potency, µM (titrated, usually from 59.4 µM), for the others: at the highest dose activity, negative = IMPase inhibition, actives largely listed as inhibitors; hit rate 0.35% among 210,000;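 note: IP1 builds up when IMPase is blocked and the TR-FRET signal falls; plate controls were basal vehicle for no effect and high inhibitor control for full effect; nearly all actives have a fitted effect of over 50% in size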
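Concentration–response in CHO-M1 cells, lithium-potentiated; 30 min at 37C. IP1 detected by competitive TR-FRET after 10 min lysis at RT. Hill-fitted AC50.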
Epigenetic derep = Quantitative High-Throughput Screen for Regulators of Epigenetic Control; AID 1865, 2009; Potency, µM (series often up to 53.9 µM), inactives show at the highest dose GFP activation, most hits filed as activators; murine LDR cells, GFP reporter derepression, 30 h; hit rate 0.2% among 280,000; note: % of control where 0% means no effect; nearly all actives have a fitted effect of over 60% in size
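Readout is the number of GFP-expressing murine LDR cells, counted by cytometry following washing. Cells were treated with compound for 30 h at 37 C; the stably integrated CMV-GFP locus is normally silent.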
NPSR antagonist = qHTS Assay for Antagonists of the Neuropeptide S Receptor: cAMP Signal Transduction; Q6W5P4; CHO-NPSR cells, cAMP TR-FRET, antagonist mode; Potency, µM (titrated, usually from 38.3 µM), inactives show top-dose activity change, negative = inhibition, most hits filed as inhibitors; hit rate 1% among 220,000; AID 1461, 2008; note: % is set by controls: 0 for no effect and ±100 for the full control effect; nearly all actives have a fitted effect of over 50% in size
Target sequence (Q6W5P4 whole entry, looked up): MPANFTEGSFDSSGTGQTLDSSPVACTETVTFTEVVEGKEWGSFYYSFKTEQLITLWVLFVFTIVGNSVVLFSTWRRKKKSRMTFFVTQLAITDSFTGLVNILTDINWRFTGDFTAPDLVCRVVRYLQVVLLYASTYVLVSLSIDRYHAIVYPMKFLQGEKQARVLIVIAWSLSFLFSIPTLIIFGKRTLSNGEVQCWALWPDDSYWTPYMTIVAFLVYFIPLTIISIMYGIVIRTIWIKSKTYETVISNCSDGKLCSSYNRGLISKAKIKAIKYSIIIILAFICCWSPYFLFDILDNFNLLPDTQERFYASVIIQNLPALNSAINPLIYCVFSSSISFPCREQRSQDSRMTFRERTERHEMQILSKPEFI
Active calls of the source: *; ? = inconclusive; nt = not tested or not shown; ! = repeats disagree; [ ] = another dose, or the depositor's remark. Unless noted, calls come from the whole dose curve; as a rule, active = well fitted curve in the direction sought with a large enough effect; inconclusive = small, poorly fitted or top-dose-only effect, or another doubt; inactive = no such curve, though single readings can be large; an effect the other way counts as inactive or inconclusive. Potency is the fitted concentration of half-maximal effect.

SMILES	JMJD2E inh	Sfp PPTase inh	KAT2A inh	IMPase Li cell	Epigenetic derep	NPSR antagonist
CCN(CC)CCN(C(=O)c1ccco1)c1nc2ccc(Br)cc2s1	nt	nt	-13.6%	nt	-1.2%	nt
N#CC(=C(/N)Sc1ccccc1N)/C(C#N)=C(/N)Sc1ccccc1N	?	?	-29.9%	18.2%	-4.1%	nt
Cc1ccc(/C=C/C(=O)O)cc1S(=O)(=O)NCc1ccco1	1.5%	39.8µM*	-15.9%	-5.9%	-5.6%	-1.8%
O=C(Nc1ccc(N2CCCC2)cc1)C(c1ccccc1)c1ccccc1	-9.7%	50.1µM*	-4.5%[0.501 µM]	14.9%[38.3 µM]	-1.0%	?
COc1ccccc1OC(=O)CCc1nc2ccccc2s1	-19.6%	14.1µM*	-22.3%	17.8%	-0.5%	3.2%
O=c1[nH][nH]c(=S)c(=O)[nH]1	nt	nt	nt	3.2%	nt	nt
COC(=O)NC(CC(C)=O)c1cccs1 (centres undefined)	nt	8.5%	nt	nt	1.1%[10.1 µM]	nt
CC(=O)c1sc2nc(-c3ccc(C)cc3)c3c(c2c1N)CCCC3	?	35.5µM*	?	-13.3%	-1.8%	-33.6%
C[C@@H](c1ccccc1)N1C(=O)[C@H]2[C@@H]3[C@H](O)C=CC(=O)[C@H]3CC[C@H]2C1=O	nt	6.4%	nt	nt	8.0%[10.1 µM]	nt
Cn1cccc1C1C(C#N)=C(N)OC2=C1C(=O)CC(C)(C)C2 (centres undefined)	-27.3%	-5.0%	0.0%	8.6%	0.9%	-5.0%
COc1cc2c(cc1OC)-c1cc3cc(OC)c(OC)cc3c(=O)n1CC2	?	16.4%	nt	-1.3%	-1.1%	nt
COc1ccc(C(=O)NCC(c2cccnc2)N2CCN(c3ccc(F)cc3)CC2)cc1 (centres undefined)	nt	nt	-15.0%	nt	2.2%	nt
Nc1ncnc2oc(-c3ccco3)c(-c3ccco3)c12	?	20µM*	?	16.6%[38.3 µM]	0.9%	-12.5%[46.1 µM]
COc1ccc(C2c3c(ncn(Cc4ccco4)c3=N)Oc3ccc4ccccc4c32)cc1 (centres undefined)	-2.9%	-23.9%	-21.4%	14.3%	3.4%	?
Cc1sc2ncn(CC(=O)N3CCN(c4ccccc4F)CC3)c(=O)c2c1S(=O)(=O)N1CCN(c2ncccn2)CC1	nt	nt	-5.2%	nt	-0.9%	nt
COC/C=C/C1=CC2=CC(=O)C(C)(OC(=O)C3CCCC3)C(=O)C2=CO1 (centres undefined)	2.2%	79.4µM*	14.5%	23.2%	-1.1%	-13.5%
COc1ccc(Cn2c(O)cc(=O)[nH]c2=O)cc1	-29.1%	44.7µM*	-2.2%	0.3%	1.0%	-10.1%[46.1 µM]
O=C(Cc1nc(-c2ccc(Br)s2)cs1)NCCN1CCOCC1	-0.2%	50.1µM*	2.0%	13.5%[38.3 µM]	-1.9%	-9.0%[46.1 µM]
CCOC(=O)CSc1n[nH]c(=S)s1	10µM*	?	25.1µM*	nt	-2.4%	-10.0%[7.67 µM]
CC1(C)CC(=O)c2cc(-c3nc(-c4ccc(F)cc4)cs3)c(=O)[nH]c2C1	nt	nt	0.1%	nt	8.8%	nt
COc1ccc(N2C(=O)CC(Sc3nnnn3-c3ccc(F)cc3)C2=O)cc1 (centres undefined)	-0.6%	15.8µM*	26.9%	7.9%	?	-20.8%
CNc1ccc(Br)cc1C(O)c1ccccc1 (centres undefined)	-1.2%	89.1µM*	0.6%	nt	-1.6%	-12.3%
COC(=O)[C@@H]1[C@@H](C)N(CCc2cc(OC)c(OC)c(OC)c2)C(=O)N[C@H]1c1ccccc1	2.4%[11.4 µM]	-13.6%	nt	7.0%	nt	nt
Nc1ccc(C(=O)N/N=C/c2ccc(N3CCOCC3)s2)cc1	nt	nt	-18.2%	nt	nt	nt
COC(=O)C1=C2SC(C)C(=O)N2C(N)=C(C#N)C1c1cc(OC)c(OC)c(OC)c1 (centres undefined)	-28.3%	35.5µM*	-17.2%	17.9%[38.3 µM]	-0.8%	-8.4%[46.1 µM]
SMILES	JMJD2E inh	Sfp PPTase inh	KAT2A inh	IMPase Li cell	Epigenetic derep	NPSR antagonist
Cc1cc2nc3s/c(=C/c4ccc(-c5ccccc5C(=O)O)o4)c(=O)n3c2cc1C	nt	79.4µM*	-5.1%	nt	nt	nt
COc1ccc(NC(=O)Nc2cc(C)cc(C)c2)cn1	-5.6%	4.4%	-0.5%	nt	-1.1%	-11.9%
COc1ccc(C2C=C3CN(C(=O)OC(C)(C)C)S(=O)(=O)C3CC2OC(=O)c2cccc(C)c2)cc1 (centres undefined)	nt	13.5%	nt	nt	nt	nt
CC(=O)C1=C(C)NC2=C(C(=O)c3ccccc32)C1c1ccccc1 (centres undefined)	-13.2%	3.4%	-6.6%	13.0%	-1.1%	-32.7%
S=C(c1cccs1)N1CCCC1	-0.9%	18.0%	0.1%	6.0%[38.3 µM]	0.9%	-1.2%[46.1 µM]
CCCCCC(O)c1ccc([C@H]2CCC(=O)[C@@H]2CCCCCCC(=O)O)cc1 (some centres undefined)	nt	2.6%	30.9%	nt	nt	nt
CCOC(=O)CSc1nc2c(c(-c3ccc(C)o3)c1C#N)CCCC2	?	14.1µM*	-7.4%	21.2%[38.3 µM]	-2.2%	?
CCOC(=O)Nc1sc(C)c(C)c1C(=O)OCC	0.8%	-27.9%	-0.7%	2.5%	-1.8%	5.8%
CN(C)c1ncc2nc(-c3ccc(Cl)cc3)c(=O)n(Cc3cccs3)c2n1	nt	-5.8%	-13.4%	2.4%	nt	nt
Cc1ccc(NC(=S)N(CCN(C)C)Cc2cccs2)c(C)c1	3.2%	31.6µM*	-7.0%	0.3%	3.2%	-5.7%
Cc1ccc(S(=O)(=O)N(Cc2cc3cc4c(cc3[nH]c2=O)OCCO4)CC2CCCO2)cc1 (centres undefined)	?	5.1%	0.4%	7.08µM*	2.7%	?
CC(C)NC(=O)c1cc2c(-c3ccc(Cl)cc3)nn(C)c2s1	8.91µM*	2.6%	-0.2%	-9.2%[38.3 µM]	1.7%	-0.7%[46.1 µM]
Nc1ccc(-c2n[nH]c(=O)c3ccccc23)cc1N	?	14.1µM*	-1.8%	24.7%[38.3 µM]	-2.1%	-12.8%[46.1 µM]

High-throughput results from PubChem BioAssay.
